Measured values: PubChem BioAssay (NCI)
This is part of a sample that, as a whole, favours compounds with a hit. Of some 83,000 tested, about 20% had one in any assay.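 The test compound was applied at a single concentration to cells in 96-well plates for 48 hours, and percent growth was recorded.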 Values without a mark were called inactive. The source made the active and inactive calls. Rule for the calls: active = growth percent below 10; inactive = the rest.

Each molecule was assayed on MDA-MB-468 breast (assay: NCI-60 one-dose screen, 48 h (100 = growth as untreated, 0 = no growth, -100 = all killed)). Details: 10 µM unless noted.

Row | SMILES | growth
1 | Cc1ccc(-c2nc3nc(-c4ccccc4)nc(N4CCCNCC4)c3o2)cc1 | -67.5% (active)
2 | COc1ccc(SC2c3ccc(O)cc3Oc3nc(N)c(C#N)c(N)c32)cc1 (stereo not drawn) | 89.6%
3 | Cc1nc2sc(C(=O)Nc3cccc(Cl)c3C)c(N)c2cc1C(O)c1ccccc1 (stereo not drawn) | 18.5%
4 | COc1cc2c3c(c1O)-c1ccccc1[C@@H]1OC(=O)N(CC2)[C@H]31 | 90%
5 | CC(C)(C)c1cc(NC(=O)Nc2ccc(-c3cn4c5c(sc4n3)CCc3cn(CCCN4CCCCC4)cc3-5)cc2)no1 | -76% (active)
6 | CC1CCC(=O)N1c1ccc(N)cc1 (stereo not drawn) | 115%
7 | CCCn1nc(C(=O)N2CCCCC2)c2c1CCC(N1CCC(c3ccncc3)CC1)C2 (stereo not drawn) | 104%
8 | Cc1[nH]c(-c2ccc3cc[nH]c3c2)c2c1C(=O)CCCC2 | 15.8%
9 | COc1ccc(C2=NN(C=O)C(c3cccc(Nc4ccnc5cc(Cl)ccc45)c3)C2)cc1 (stereo not drawn) | -3.92% (active)
10 | COc1ccc(Cn2cc3c(c2-c2cc(OC)c(OC)c(OC)c2)CCc2c(CN4CCCC4)noc2-3)cc1 | 50.7%
11 | NC(=O)c1c(NC(=O)c2ccc(F)cc2F)sc2c1CCC(=O)C2 | 81.7%
12 | O=C(Nc1ccccc1)Nc1nc2ccc([N+](=O)[O-])cc2s1 | -22.6% (active)
13 | Cn1c(O)c(N=NC(=O)c2cc(-c3ccccc3)on2)c2ccccc21 | 107%
